Hits are enriched below; roughly 3.9% of the tested compounds scored in any of these assays.
BoNT-F LC inh: BoNT/F light chain protease inhibitors, primary screen, biochemical, flow cytometry, MLPCN library; Multiplex microsphere protease cleavage assay; 360,000 tested, 0.22% active; inhibition, % at 10 µM; Botulinum neurotoxin type F light chain protease (Clostridium botulinum); in the data active means inhibition above about 35%, passing the limit was not always enough; inconclusive means no clear call, values can overlap the other calls
CCHFV vOTU inh: CCHFV vOTU protease inhibitors, primary screen, biochemical, Pep-AMC substrate, fluorescence; Crimean-Congo hemorrhagic fever virus L polyprotein viral ovarian tumor (vOTU) protease …; inhibition, % at 11.5 µM; 370,000 tested, 0.55% active; AID 651958, 2012; in the data active means inhibition above about 30%
Anthrax LF inh2: Bacillus anthracis LF protease inhibitors, primary screen, biochemical, multiplex microsphere, MLPCN library; 360,000 tested, 0.12% active; inhibition, % at 10 µM; multiplex microsphere protease cleavage assay; AID 588501, 2011; Lethal factor (Bacillus anthracis), P15917
3CLpro inhibitor: SARS-CoV 3CLpro protease inhibitors, primary screen, biochemical, quenched FRET | Replicase polyprotein 1ab (Severe acute respiratory syndrome coronavirus), P0C6X7 | inhibition, % at 6 µM | 290,000 tested, 0.14% active | AID 1706, 2009 | recombinant SARS-CoV 3CLpro, quenched FRET peptide cleavage; in the data active means inhibition above about 12%
Bead autofluor: flagged as autofluorescent in microsphere protease counterscreen; 360,000 tested, 3.1% active; compound autofluorescence counterscreen, microsphere flow cytometry; active compounds read high; fluorescence intensity (no concentration beside the values); AID 624483; in the data active means fluorescence intensity above about 16000; inconclusive means no clear call, values can overlap the other calls
BoNT A protease: BoNT/A light chain protease inhibitors, primary screen, biochemical, flow cytometry, MLPCN library. Botulinum neurotoxin type A light chain protease (Clostridium botulinum A str. ATCC 3502). multiplex microsphere protease substrate cleavage. inhibition, % at 10 µM. 360,000 tested, 0.17% active
Numbers stand for hits. Unless noted, no stated cut-off is given here; in the data, active means inhibition above about 30%; inconclusive means no clear call, values can overlap the other calls; inactive means below that.

How did Cc1cccc(-c2cccc3c4c([nH]c23)[C@@H]2C[C@H](N(C)C(=O)Nc3ccccc3)[C@H]([C@H](C)O)C(=O)N2CC4)c1 do in these assays?
CCHFV vOTU inh: inactive

How did Cn1c(=O)c2c(nc(CN3CCN(c4ccccc4)CC3)n2Cc2ccccc2Cl)n(C)c1=O do in these assays?
BoNT-F LC inh: inactive; CCHFV vOTU inh: inactive; Anthrax LF inh2: inactive; 3CLpro inhibitor: inactive; Bead autofluor: 19891; BoNT A protease: inconclusive

How did COc1cc(CNCCN(C)C)c(Br)cc1OCC(=O)NCc1ccccc1 do in these assays?
BoNT-F LC inh: inactive; CCHFV vOTU inh: inactive; Anthrax LF inh2: inactive; 3CLpro inhibitor: inactive; Bead autofluor: inactive; BoNT A protease: inactive

Results for Cn1c(NCc2ccco2)nc2ccccc21 ?
BoNT-F LC inh: inactive; CCHFV vOTU inh: inactive; Anthrax LF inh2: inactive; 3CLpro inhibitor: inactive; Bead autofluor: 17845; BoNT A protease: inconclusive

Results for Cc1c(NC(=O)CC(=O)Nc2c(C)n(C)n(-c3ccccc3)c2=O)c(=O)n(-c2ccccc2)n1C ?
BoNT-F LC inh: inactive; CCHFV vOTU inh: inactive; Anthrax LF inh2: inactive; 3CLpro inhibitor: inactive; Bead autofluor: inactive; BoNT A protease: inactive

Results for COc1ccc(S(=O)(=O)N2CCC(C(=O)c3ccc4c(c3)OCCO4)CC2)cc1 ?
BoNT-F LC inh: inactive; CCHFV vOTU inh: inactive; Anthrax LF inh2: inactive; 3CLpro inhibitor: inactive; Bead autofluor: inactive; BoNT A protease: inactive

How did CCn1c(-c2cc3c(C(F)(F)F)nn(C)c3s2)n[nH]c1=S do in these assays?
BoNT-F LC inh: inactive; CCHFV vOTU inh: inactive; Anthrax LF inh2: inactive; 3CLpro inhibitor: inactive; Bead autofluor: 16651; BoNT A protease: inactive

Results for COc1cccc(C(O)c2nc(-c3cc(F)cc(F)c3)cs2)c1 (centres undefined) ?
BoNT-F LC inh: inactive; CCHFV vOTU inh: inactive; Anthrax LF inh2: inactive; Bead autofluor: inactive; BoNT A protease: inactive

How did COc1ccc(CNC(=O)c2ccc(Br)o2)cc1 do in these assays?
BoNT-F LC inh: inactive; CCHFV vOTU inh: inactive; Anthrax LF inh2: inactive; 3CLpro inhibitor: inactive; Bead autofluor: inactive; BoNT A protease: inactive

How did COc1cccc(C(=O)Nc2cc(C)on2)c1 do in these assays?
BoNT-F LC inh: inactive; CCHFV vOTU inh: inactive; Anthrax LF inh2: inactive; Bead autofluor: inactive; BoNT A protease: inactive

Results for CCCn1c(=O)c(F)cn(Cc2ccc(OC)c([N+](=O)[O-])c2)c1=O ?
BoNT-F LC inh: inactive; CCHFV vOTU inh: inactive; Anthrax LF inh2: inactive; 3CLpro inhibitor: inactive; Bead autofluor: 21734; BoNT A protease: inactive

How did COc1ccccc1NC(=O)N(Cc1ccccc1)C1=NCC(C)S1 (centres undefined) do in these assays?
BoNT-F LC inh: inactive; CCHFV vOTU inh: inactive; Anthrax LF inh2: inactive; 3CLpro inhibitor: inactive; Bead autofluor: 22072; BoNT A protease: inactive

Results for Cc1nc2ncnn2c(N2CCC(C(=O)NC3CCCC3)CC2)c1Cc1ccccc1 ?
BoNT-F LC inh: inactive; CCHFV vOTU inh: inactive; Anthrax LF inh2: inactive; 3CLpro inhibitor: inactive; Bead autofluor: inactive; BoNT A protease: inactive

What do the screens show for `CCCCC(=O)Nc1cccc(NC(=O)c2ccc(Br)o2)c1`?
BoNT-F LC inh: inactive; CCHFV vOTU inh: inactive; Anthrax LF inh2: inactive; 3CLpro inhibitor: inactive; Bead autofluor: 16352; BoNT A protease: inactive

What do the screens show for `CC1(C)CC(=O)C(C(C#Cc2ccccc2)C2=C(O)CC(C)(C)CC2=O)=C(O)C1`?
BoNT-F LC inh: inactive; CCHFV vOTU inh: inactive; Anthrax LF inh2: inactive; 3CLpro inhibitor: inactive; Bead autofluor: inactive; BoNT A protease: inactive

How did COc1cc2cc(CN(Cc3ccc4c(c3)OCO4)C(=O)c3ccco3)c(=O)[nH]c2cc1OC do in these assays?
BoNT-F LC inh: inactive; CCHFV vOTU inh: inactive; Anthrax LF inh2: inactive; 3CLpro inhibitor: inactive; Bead autofluor: 16500; BoNT A protease: inactive

Results for COc1ccc(C(CNC(=O)c2ccc(S(=O)(=O)Nc3ccccc3OC)cc2)N2CCCC2)cc1 (centres undefined) ?
BoNT-F LC inh: inactive; CCHFV vOTU inh: inactive; Anthrax LF inh2: inactive; Bead autofluor: 19637; BoNT A protease: inactive

Results for Cc1noc(C)c1C(=O)N1CCC2(CC1)OCCO2 ?
BoNT-F LC inh: inactive; CCHFV vOTU inh: inactive; Anthrax LF inh2: inactive; 3CLpro inhibitor: inactive; Bead autofluor: 20724; BoNT A protease: inactive

Results for COC(=O)c1cc(-c2ccc(C(C)(C)C)cc2)c(=O)n2c1CCC2 ?
CCHFV vOTU inh: inactive

How did N=c1n(CCO)c2ccccc2n1Cc1ccccc1 do in these assays?
BoNT-F LC inh: inactive; CCHFV vOTU inh: inactive; Anthrax LF inh2: inactive; 3CLpro inhibitor: inactive; Bead autofluor: inactive; BoNT A protease: inactive

How did CSc1ccccc1NC(=O)c1ccco1 do in these assays?
BoNT-F LC inh: inactive; CCHFV vOTU inh: inactive; Anthrax LF inh2: inactive; 3CLpro inhibitor: inactive; Bead autofluor: 22329; BoNT A protease: inactive

Results for COc1ccccc1C1CCN(c2cc(O)ccc2[N+](=O)[O-])CC1 ?
BoNT-F LC inh: inconclusive; CCHFV vOTU inh: inactive; Anthrax LF inh2: inactive; 3CLpro inhibitor: inactive; Bead autofluor: inconclusive; BoNT A protease: inactive

Results for Cc1cc(C(=O)Nc2c(C)n(C)n(-c3ccccc3)c2=O)c2ccccc2n1 ?
BoNT-F LC inh: inactive; CCHFV vOTU inh: inactive; Anthrax LF inh2: inactive; 3CLpro inhibitor: inactive; Bead autofluor: inactive; BoNT A protease: inactive

How did CCCCn1c(=NC(=O)c2ccc3c(c2)OCO3)c(C#N)cc2c(=O)n3cccc(C)c3nc21 do in these assays?
BoNT-F LC inh: 38; CCHFV vOTU inh: inactive; Anthrax LF inh2: 49; 3CLpro inhibitor: inactive; Bead autofluor: inactive; BoNT A protease: 63

Results for O=C(O)c1cc(S(=O)(=O)NCCOc2ccccc2)ccc1Cl ?
BoNT-F LC inh: inactive; CCHFV vOTU inh: inactive; Anthrax LF inh2: inactive; Bead autofluor: inconclusive; BoNT A protease: inactive

What do the screens show for `CCC(C)NC(=O)c1cnn2c1NC(c1ccc3c(c1)OCO3)CC2C(F)(F)F` (centres undefined)?
BoNT-F LC inh: inactive; CCHFV vOTU inh: inactive; Anthrax LF inh2: inactive; 3CLpro inhibitor: inactive; Bead autofluor: 19687; BoNT A protease: inactive

What do the screens show for `Cc1ccc(NC(=S)N2CCC(C(=O)c3ccc(F)cc3)CC2)cc1C`?
BoNT-F LC inh: inconclusive; CCHFV vOTU inh: inactive; Anthrax LF inh2: inactive; Bead autofluor: inactive; BoNT A protease: inactive

How did Cc1nn(CC(=O)OCC(=O)c2ccc(OC(F)F)cc2)c(C)c1[N+](=O)[O-] do in these assays?
BoNT-F LC inh: inactive; CCHFV vOTU inh: inactive; Anthrax LF inh2: inactive; Bead autofluor: inactive; BoNT A protease: inactive

What do the screens show for `CC(Sc1ccccc1)C(=O)NCCc1ccccc1` (centres undefined)?
BoNT-F LC inh: inconclusive; CCHFV vOTU inh: inactive; Anthrax LF inh2: inactive; 3CLpro inhibitor: inactive; Bead autofluor: inactive; BoNT A protease: inactive
